SMILES strings stand for the structures. Inconclusive results are not listed. The source made the active and inactive calls. Calls follow the shape of the dose curve; as a rule, active = well fitted inhibition curve with a large enough effect; inconclusive = small, poorly fitted or top-dose-only effect; inactive = no such curve, though single readings can be large or run the other way.

The assay can be described thus: qHTS Assay for Lipid Storage Modulators: COS7 Assay against Probe and Analogs. The conditions noted are these: COS7 lipid droplet area, BODIPY imaging, 18 h; cells loaded with 400 µM oleic acid. The text has this: Storing lipids as a reservoir for energy or the anabolism of elementary metabolites is a common feature of probably all cells and is conserved from bacteria to humans. The universal cellular lipid storage organelle is the so-called lipid storage droplet (LD). Although ubiquitous, LDs share a simple structure composed of a hydrophobic core that harbors the storage lipids, which is shielded by a droplet-specific phospholipid monolayer to which proteins are attached. The current model of LD biogenesis involves an incorporation of the lipid core into the membrane leaflets of the endoplasmic reticulum (ER) followed by a subsequent budding-like maturation of a LD, which ultimately pinches off. Once released, LD volume can increase by localized lipogenesis or fusion of existing droplets. Storage lipids are re-mobilized enzymatically by lipase activity. Lipase regulation in the adipocyte is heavily studied and involves multiple components including catecholamine signaling, the LD-associated proteins Perilipin and comparative gene identification-58 (CGI-58) and at least two lipases named hormone sensitive lipase (HSL) and adipocyte triglyceride lipase (ATGL). LD regulation outside of the adipocyte is poorly understood and only few components are known. However, there is an urgent need to learn more about ectopic fat depots as mislocalized storage of lipids, for example in the liver or muscle, is an eminent health problem associated with insulin resistance or the metabolic syndrome. We developed a laser-scanning cytometer assay to enable 1,536-well screening and combined the results of the small molecules screen with an RNAi database based on lipid storage. In this assay we tested analogs of the probe against a mammalian cell line (COS7), to see if these small molecules could disrupt lipid storage. NIH Molecular Libraries Probe Production Centers Network [MLPCN] NIH Chemical Genomics Center [NCGC] MLPCN Grant: MH085686 Assay Submitter (PI): Mathias Beller, Max-Planck-Institut fur Biophysikalische Chemie
COS7 cells were obtained from ATCC (CRL-1651), 5500 cells/well were dispensed into Corning 96 well imaging plate (catalog # 3340), and cultured in 100 uL of 1:1 DMEM medium (PAA) contain 10% fetal bovine serum (FBS) for 24 hours at 37 degrees C, 95% humidity, and 5% CO2. The medium was exchanged for compound treatment. Compound treatment occurred in 150 microL serum reduced medium (5% FBS) and 0.2% DMSO in presence of 400 microM oleic acid for 17-18 h. Cells were then fixed (3.7 % formaldehyde in PBS, 5 min), permeabilized (0.1% Triton X100, 5 min) and washed three times with PBS. Lipid droplets (1:2000 BODIPY 493/503) and nuclei (1:1000 Hoechst 33342) were stained for 1h. Imaging was performed in a Zeiss Axiovert automatic microscope. Number of lipid droplet accumulated in […] cells were analyzed using visual examination of the microscopic images and additional quantification by image segmentation using Cell Profiler.
Regarding `CCOC(=O)C1CCN(C(=O)C(C)(C)NC(=O)Nc2ccccc2Cl)CC1`, the Potency was 13.2 µM (active). Still for that read-out and setting: the same measure for `CCOc1ccc(CCN(C)C(=O)c2cc3sccc3n2Cc2ccccc2)cc1OCC`: 11.8 µM (active). As to `CCOC(=O)C1CCN(C(=O)C(C)(C)NC(=O)Nc2ccc(CN3CCOCC3)cc2)CC1`, the max response was -3.75% (inactive).

In the case of `O=C(NC1CCCc2c1cnn2-c1ccc(F)cc1F)c1cccc(=O)[nH]1` (stereo not given), the max response was 14.9% (inactive). Turning to `CCOC(=O)C1CCN(C(=O)C2(NC(=O)Nc3ccccc3Cl)CCCCC2)CC1`, the max response is -103% (inactive). On to `O=C(NC1CCCc2c1cnn2-c1ccc(F)cc1F)c1ccncc1` (stereo not given), for which the max response is 1.34% (inactive). On the same count and under the same terms, the same measure for `CN(C)CC(=O)NC1CCCc2c1cnn2-c1ccc(F)cc1F` (stereo not given): 19.8% (inactive).

`CCOc1ccc(CCNC(=O)c2cnon2)cc1OCC`: the max response was 8.92% (inactive). Still for that read-out and setting: under `CCOc1ccc(CCNC(=O)c2cccs2)cc1OCC` stands -20.6% (inactive). In the case of `CCOc1ccc(CCNC(=O)c2cccc(C(=O)c3ccccc3)c2)cc1OCC`, the Potency was 14.8 µM (active). Turning to `O=C(NC1CCCc2c1cnn2-c1ccc(F)cc1F)C1CC1` (stereo not given), the max response was 3.35% (inactive). Same read-out and setting: the same measure for `O=C(NC1CCCc2c1cnn2-c1ccc(F)cc1F)c1cnccn1` (stereo not given): -14.9% (inactive).

As for `CCOc1ccc(C(C)CNC(=O)c2cc3sccc3n2Cc2ccccc2)cc1OCC` (stereo not given), the Potency is 11.8 µM (active).

As for `O=C(NC1CCCc2c1cnn2-c1ccc(F)cc1F)c1ccn[nH]1` (stereo not given), the max response was -5.9% (inactive). For the compound `CCOc1ccc(CCNC(=O)c2cc3sccc3n2Cc2ccccc2)c(F)c1OCC`, the Potency was 16.6 µM (active). Turning to `CCOc1ccc(CCNC(=O)c2cc3c(s2)CCC3)cc1OCC`, the Potency was 11.8 µM (active). Regarding `CC(C)(C)OC(=O)NC1CCCc2c1cnn2-c1ccc(F)cc1F` (stereo not given), the max response was 3.11% (inactive).

For the compound `CCOc1ccc(CCNC(=O)Cc2ccccc2)cc1OCC`, the max response is -10.6% (inactive). With `CCOc1ccc(CCNC(=O)c2cc3ccccc3o2)cc1OCC`, the Potency is 29.6 µM (active). For `CCn1c(C(=O)NCCc2ccc(OC)c(OC)c2)cc2sccc21`, the max response is 3.82% (inactive). Same read-out and setting: under `CCOc1ccc(CCNC(=O)c2ccc3ccccc3n2)cc1OCC` stands -25% (inactive). `CC(C)(NC(=O)Nc1ccccc1Cl)C(=O)N1CCC(C(=O)O)CC1`: the max response was 21.7% (inactive). As to `CCOC(=O)C1CCN(C(=O)C(C)(C)NC(=O)Nc2ccc(Cl)cc2Cl)CC1`, the Potency is 6.62 µM (active). Regarding `O=C(NCCc1ccc(O)c(O)c1)c1cc2sccc2n1Cc1ccccc1`, the max response was 20.9% (inactive). Consider `CCOc1cc2c(cc1OCC)CN(C(=O)c1cc3sccc3n1Cc1ccccc1)CC2`, for which the Potency was 3.32 µM (active). For `O=C(NC1CCCc2c1cnn2-c1ccc(F)cc1F)C1CCCCC1` (stereo not given), the max response was 3.71% (inactive).

`CCOC(=O)C1CCN(C(=O)C2(NC(=O)Nc3ccccc3Cl)CC2)CC1`: the max response was -17.2% (inactive). Turning to `CCOC(=O)C1CCN(C(=O)C(C)(C)NC(=O)Nc2cccc(OC)c2)CC1`, the Potency is 16.6 µM (active). `COc1cc(C)c(Sc2cnc(NC(=O)c3ccc(CNC(C)C(C)(C)C)cc3)s2)cc1C(=O)N1CCN(C(C)=O)CC1` (stereo not given): the max response is -8.98% (inactive). On the same count and under the same terms, the same measure for `O=C(NC1CCCc2c1cnn2-c1ccc(F)cc1F)c1ccc(C2(C(F)(F)F)N=N2)cc1` (stereo not given): 3.15% (inactive); for `CCOC(=O)C1CCN(C(=O)C(C)(C)NC(=O)Nc2ccc([N+](=O)[O-])cc2)CC1`: 8.04% (inactive). Turning to `CC(NCc1ccc2c(c1)nc(NC(=O)c1ccc(-c3cn[nH]c3)s1)n2CC(C)(C)O)C(C)(C)C` (stereo not given), the Potency is 4.69 µM (active). The same measure, in the same setting: under `CCOC(=O)C1CCN(C(=O)C(C)(C)NC(=O)Nc2ccc(-c3ccccc3)cc2)CC1` stands 10.5 µM (active). `CCN(CC)C(=O)C1CCN(C(=O)C(C)(C)NC(=O)Nc2ccccc2Cl)CC1`: the max response is -9.22% (inactive). Regarding `CCOc1ccc(CCNC(=O)c2ccnn2Cc2cccc(C)c2)cc1OCC`, the Potency is 13.2 µM (active). Turning to `Cc1ccc(NC(=O)c2ccc(CN3CCN(C)CC3)cc2)cc1Nc1nc(-c2cccnc2)cs1`, the max response is -0.902% (inactive). The same measure, in the same setting: under `O=C(NC1CCCc2c1cnn2-c1ccc(F)cc1F)C1CCCCN1` (stereo not given) stands -10.9% (inactive). As for `COc1ccc(-n2ncc3c2CCCC3NC(=O)c2ccccn2)cc1` (stereo not given), the Potency is 4.69 µM (active). For `Cc1cc2c(cc1C1(c3ccc(C(=O)O)cc3)CC1)C(C)(C)CCC2(C)C`, the max response was -1.19% (inactive). Consider `CC(C)(C)OC(=O)NCCOCCOCCOc1cccc(-n2ncc3c2CCCC3NC(=O)c2ccccn2)c1` (stereo not given), for which the Potency was 14.8 µM (active).

These data come from PubChem BioAssay AID652283 (National Center for Advancing Translational Sciences (NCATS), 2013).
